Experiments:
Format in all cases: functional
[1] = target: Solute carrier family 2, facilitated glucose transporter member 1 (Homo sapiens) (UniProt P11166); test: ST_JUDE_LEISH: Cytotoxicity at 2uM final concentration against transgenic Leishmania Mexicana promastigotes LmGLUT1 that are glucose transport deficient and complemented with the human glucose transporter GLUT1. Activity is measured by DNA content using SYBR green in vitro
[2] = target: Hexose transporter 1 (Plasmodium falciparum) (UniProt O97467); test: ST_JUDE_LEISH: Cytotoxicity at 2uM final concentration against transgenic Leishmania Mexicana promastigotes LmPfHT that are glucose transport deficient and complemented with the Plasmodium falciparum hexose transporter. Activity is measured by DNA content using SYBR green in vitro
[3] = target: Glucose transporter (Leishmania mexicana) (UniProt O61059); test: ST_JUDE_LEISH: Cytotoxicity at 2uM final concentration against transgenic Leishmania Mexicana promastigotes LmGT2 that are glucose transport deficient and complemented with the L. Mexicana glucose transporter 2. Activity is measured by DNA content using SYBR green in vitro

Chain of Solute carrier family 2, facilitated glucose transporter member 1 (Homo sapiens) (P11166 whole entry): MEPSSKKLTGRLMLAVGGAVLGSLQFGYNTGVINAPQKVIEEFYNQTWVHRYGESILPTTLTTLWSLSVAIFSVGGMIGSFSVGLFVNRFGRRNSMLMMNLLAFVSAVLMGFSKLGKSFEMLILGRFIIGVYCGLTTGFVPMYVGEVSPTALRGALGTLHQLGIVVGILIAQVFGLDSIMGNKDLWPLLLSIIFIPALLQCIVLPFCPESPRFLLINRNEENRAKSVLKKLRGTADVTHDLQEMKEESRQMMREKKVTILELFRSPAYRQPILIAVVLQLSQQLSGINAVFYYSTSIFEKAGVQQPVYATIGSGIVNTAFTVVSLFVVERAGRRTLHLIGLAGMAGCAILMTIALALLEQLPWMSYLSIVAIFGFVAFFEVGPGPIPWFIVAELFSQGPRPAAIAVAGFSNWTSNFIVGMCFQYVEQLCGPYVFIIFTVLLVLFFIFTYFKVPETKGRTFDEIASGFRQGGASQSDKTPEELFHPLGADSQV

| SMILES | inhibition [1] [%] | inhibition [2] [%] | inhibition [3] [%] |
| --- | --- | --- | --- |
| COc1ccc(C(=O)Nc2cc(Br)c3c(c2)CNCC3)cc1Br | 2.73 | 3.54 | 1.69 |
| COc1ccc(Oc2ccc(-c3c(O)cc(C)nc3C)cc2)cc1 | 2.96 | 3.75 | 1.27 |
| COc1cccc2c(N/N=C/c3cccc([N+](=O)[O-])c3)ccnc12 | 13.4 | 10.8 | 8.14 |
| Cc1ccc(Nc2nc(C)cc(Nc3cccc(C#N)c3)n2)cc1 | 42.3 | 65.8 | 16.3 |
| CCC[C@@H]([C@@H](CC1CCCCC1)C(=O)N[C@H](C(=O)Nc1ccccn1)[C@H](C)CC)N(O)C=O | 3.49 | 3.35 | 2.88 |
| c1ccc(CCNCc2ccc(-c3ccc(CNCc4ccc5c(c4)OCO5)cc3)nc2)cc1 | 2.48 | -1.05 | 1.81 |
| CC(C)C[C@H](NC(=O)c1ccc(OCCN2CCOCC2)cc1)C(=O)N[C@H](/C=N/NC(=O)OC(C)(C)C)CCc1ccccc1 | 9.41 | 8.52 | 5.94 |
| CCOC(=O)c1ccc(OCCOc2ccccc2)cc1 | -0.36 | 1.04 | 0.6 |
| CS(=O)(=O)c1ccc(-c2nc(NCC3CCCCC3)cc(C(F)(F)F)n2)cc1 | -0.02 | 1.77 | 0.16 |
| CCCCCN1CCC(NC(=O)c2ccc(C(=O)Nc3ccc(C(C)C)cc3)cc2)C1 (centres undefined) | 1.74 | 1.41 | 1.46 |
| Cc1ccc(/C=C/C(=O)NCCCCCN2CCN(C(=O)Nc3ccc(Cl)c(C(F)(F)F)c3)CC2)cc1 | 4.47 | -0.2 | 0.88 |
| Oc1ccc(Nc2nc(NCC3CCCO3)c3ccccc3n2)cc1 (centres undefined) | 7.56 | 6.25 | 1.86 |
| Cn1cnc(CCNC(=O)c2cccc(-c3ccc(-c4nc5cc(F)ccc5[nH]4)cc3)c2)c1 | 1.27 | 1.88 | 0.3 |

— ChEMBL document CHEMBL3433997, “St. Jude Leishmania screening dataset” (2016)
